According to PubChem BioAssay AID1851 (National Center for Advancing Translational Sciences (NCATS), 2009):
“And” between values parts separate entries of the source, which are not always exact repeats. Equal values may be shown once. Hit rate of the full screen: of about 16,000 compounds, about 2,600 (16%) were called active. Roughly 20% stayed inconclusive and do not appear here. Calls follow the shape of the dose curve; as a rule, active = well fitted curve in the direction sought with a large enough effect; inconclusive = small, poorly fitted or top-dose-only effect, or effect the other way; inactive = no such curve, though single readings can be large or run the other way. A selection follows.

Target: Cytochrome P450 2D6 (Homo sapiens) (UniProt P10635)
Assay: Cytochrome panel assay with activity outcomes
Details: recombinant CYP, pro-luciferin dealkylation, luminescence, p450-cyp2d6; series mostly up to 57.1 µM
% is scaled to controls: 0 for no effect and ±100 for the full control effect.

Sequence of Cytochrome P450 2D6 (Homo sapiens) (P10635 whole entry, looked up): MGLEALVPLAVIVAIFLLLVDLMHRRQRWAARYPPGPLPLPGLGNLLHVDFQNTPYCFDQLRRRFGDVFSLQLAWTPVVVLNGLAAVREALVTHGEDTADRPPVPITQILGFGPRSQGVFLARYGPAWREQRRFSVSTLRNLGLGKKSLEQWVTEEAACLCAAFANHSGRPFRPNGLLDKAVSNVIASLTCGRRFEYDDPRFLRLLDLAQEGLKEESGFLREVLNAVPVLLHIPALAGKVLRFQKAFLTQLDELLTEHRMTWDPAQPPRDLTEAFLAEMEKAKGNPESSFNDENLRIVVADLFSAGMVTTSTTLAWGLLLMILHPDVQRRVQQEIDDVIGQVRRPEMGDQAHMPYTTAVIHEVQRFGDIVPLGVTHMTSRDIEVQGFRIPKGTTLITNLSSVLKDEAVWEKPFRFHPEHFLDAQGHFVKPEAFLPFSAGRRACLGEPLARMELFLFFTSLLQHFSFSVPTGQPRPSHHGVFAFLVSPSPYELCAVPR

SMILES | activity, negative = inhibition | AC50
Cc1ccc(-n2nc3ccc(NC(=O)c4ccc5c(c4)OCO5)cc3n2)cc1 |  | inactive
Cc1cc(NC(=O)CSc2n[nH]c(-c3cccs3)n2)no1 |  | inactive
CC(C)CC(=O)N[C@H](C(=O)N[C@H](C(=O)N[C@@H](CC(C)C)[C@H](O)CC(=O)N[C@@H](C)C(=O)N[C@@H](CC(C)C)[C@H](O)CC(=O)O)C(C)C)C(C)C |  | inactive
O=C(c1cccc(F)c1)N1CCC[C@@]2(CCN(c3ccccc3)C2)C1 |  | inactive
C#CCCCO/N=C1/C[C@@H](O)[C@@H](O)[C@@H]2[C@@H]3C(=O)N([C@@H](C)c4ccccc4)C(=O)[C@H]3CC[C@H]12 | 12% [at 11.4 µM] (inactive) | 
CCCOc1cc(N)ccc1C(=O)OCCN(CC)CC |  | 2 µM (active)
CS(=O)(=O)N1CCC[C@@]2(CCN(c3ccccc3)C2)C1 |  | inactive
COc1ccc(C(=O)N2CCC3(CCCN(C)C3)CC2)cc1 |  | inactive
CCN(CC)CCOC(=O)[C@@H](c1ccccc1)C1CCCCC1 |  | 0.631 µM (active)
Cc1nc(NC(=O)c2ccccc2)sc1-c1csc(Nc2cccc(Cl)c2)n1 |  | 10 µM (active)
Cc1ccc(CN2C(=O)CCC2C(=O)NCc2cccnc2)cc1 (stereo unspecified) |  | inactive
CCc1ccccc1NC(=O)c1ccc(-n2c(C)ccc2C)cc1 |  | inactive
O=C(c1cnccn1)N1CCC[C@@]2(CCN(C(c3ccccc3)c3ccccc3)C2)C1 |  | 10 µM (active)
O=c1ccc(NS(=O)(=O)c2ccccc2)cn1Cc1ccc(Cl)c(Cl)c1 |  | 14.1 µM (active)
O=C1c2ccccc2C2=Nc3ccccc3SC(c3ccccc3F)C12 (stereo unspecified) |  | inactive
COc1ccc(OC)c(NC(=O)Cn2cccc2)c1 |  | inactive
COc1ccccc1N(CC(=O)NCC1CCCO1)C(=O)CNS(=O)(=O)c1ccc(C)cc1 (stereo unspecified) |  | inactive
CC(C)(C)C(=O)[C@H]1[C@H](c2ccccc2)[C@@]2(N=C(c3ccccc3)OC2=O)C2c3ccccc3C=NN21 (stereo partly specified) |  | inactive
Cc1cccc(C(=O)NC2CCN(C(=O)N3CCOCC3)CC2)c1 |  | inactive
CCC/C=C(\CCC)C(NC(=O)c1ccc(C(F)(F)F)cc1)c1ccccc1 (stereo unspecified) |  | 7.94 µM (active)
COc1ccc(-n2c(=O)c(CCc3ccccc3)nc3cnc(N4CCN(C)CC4)nc32)cc1 |  | inactive
CN(C)Cc1ccccc1-c1nc(N(C)C)c2ccccc2n1 |  | 2.51 µM (active)
Cc1nc(SCC(=O)Nc2ccc3c(c2)OCCO3)c2oc3ccccc3c2n1 |  | inactive

SMILES | activity, negative = inhibition | AC50
COc1ccc(CN2CN=C(Nc3nc4ccccc4s3)NC2)cc1 |  | 7.94 µM (active)
CCCC(=O)NNC(=O)CCC(=O)NCc1ccccc1 |  | inactive
COC(=O)C1=CO[C@@H](C)[C@H]2CN3CCc4c([nH]c5ccccc45)[C@@H]3C[C@H]12 |  | 0.002 µM (active)
Cc1ccc2nc(-c3ccccc3)cc(C(=O)NCCCn3ccnc3)c2c1 |  | 5.01 µM (active)
C[C@@H](CCC(=O)O)C(=O)O | 1.74% [at 11.4 µM] (inactive) | 
c1csc(CNc2nc(-c3ccoc3)nc3ccccc23)c1 |  | 3.98 µM (active)
COC(=O)[C@@]1(Cc2ccc(F)cc2)[C@@H]2C(=CC(=O)[C@H]2CC(=O)C(=O)N2CCCC2)CN1C(=O)c1ccccc1 |  | inactive
CCCOc1ccccc1C1CC(=O)NC(C)=C1C(=O)OCC(C)C (stereo unspecified) |  | inactive
CCCCCCCCOC1OC(CO)C(O)C(O)C1NC(C)=O (stereo unspecified) |  | inactive
O=c1[nH]c2ccccc2c2ccccc12 |  | inactive
CCn1c(N2CCN(C(=O)Nc3ccc(F)cc3)CC2)nc2ccccc21 |  | inactive
CNC(=O)/C=C1\NC(C)(C)Cc2c1ccc1ccccc21 |  | 14.1 µM (active)
OCCCNCc1ccccn1 | 12.8% [at 11.4 µM] (inactive) | 
CCOC(=S)NC(=O)c1sc2ccccc2c1Cl |  | inactive
O=C1CCCc2ccccc2N1Cc1cccc(Cl)c1 |  | inactive
Cc1ccc(-n2c(-c3ccccc3)cc(=O)nc2C)cc1 |  | inactive
COc1ccc2cc(CCNC(=O)C3CC3)c(=O)[nH]c2c1 |  | inactive
Cc1cc(C)n(-c2nc3ccccc3c(=O)n2OCc2ccc(Cl)cc2)n1 |  | inactive
CC(C)NC(=O)c1ccc2c(=O)n(Cc3ccco3)c(=S)[nH]c2c1 |  | inactive
CCn1c2ccccc2c2nnc(NCCCO)nc21 | 3.89% [at 11.4 µM] (inactive) | 
CC(=O)c1c(O)cc(=O)n(-c2ccccc2)c1-c1cccc2ccccc12 |  | inactive
CSc1nsc(SC)c1NC(=O)Nc1ccccn1 |  | inactive
C(=N\n1cnnc1)/c1cccn1-c1ccccc1 |  | inactive

SMILES | activity, negative = inhibition | AC50
Cc1ccc(NC2=NC(c3ccccc3)n3c(nc(C)cc3=O)N2)c(C)c1 (stereo unspecified) |  | inactive
NC(=O)C1=CN([C@@H]2O[C@@H](COP(=O)(O)OP(=O)(O)OC[C@@H]3O[C@H](n4cnc5c(N)ncnc54)[C@@H](OP(=O)(O)O)[C@@H]3O)[C@H](O)[C@@H]2O)C=CC1 |  | inactive
CCCn1cnc2c1c(=O)n(CCCCC(C)=O)c(=O)n2C |  | inactive
CC(C)NC[C@@H](O)c1ccc(O)c2ncccc12 | -18.5% [at 11.4 µM] (inactive) | 
O=c1c(-c2ccc(Cl)cc2)nc2cnc(N3CCNCC3)nc2n1Cc1cccs1 |  | inactive
NCCCCCc1nnc(SCc2ccccc2Cl)o1 |  | 11.2 µM (active)
CCC(NC(=O)c1ccccc1NC(=O)c1ccco1)C(=O)NC1CCCCC1 (stereo unspecified) |  | inactive
COc1ccc2[nH]cc(CCNc3cc(-c4ccoc4)ncn3)c2c1 |  | 12.6 µM (active)
Cn1cccc1C(=O)N1CCC2(CC1)CCN(c1cccc(-c3ccccc3)c1)CC2 |  | inactive
CCOc1cc(CNCCc2ccc(S(N)(=O)=O)cc2)ccc1OCc1ccc(Cl)cc1 |  | 8.91 µM (active)
Cc1ccc(S(=O)(=O)N2CCC(C(=O)NCCCOC(C)C)CC2)cc1 |  | inactive
Cc1nnc(NS(=O)(=O)c2ccc(N)cc2)s1 | -1.12% [at 25.6 µM] (inactive) | 
O=C(Nc1cccc(NC(=O)N2CCN(c3ccccc3)CC2)c1)N1CCN(c2ccccc2)CC1 |  | inactive
COc1cc(C(=O)NCCC(C)C)c([N+](=O)[O-])cc1OC |  | inactive
COc1ccc(-c2nnc(-c3ccc(OCC(C)C)cc3)o2)cc1 |  | inactive
Cc1ccc(/C=N\Nc2nc3ccc(Cl)cc3[nH]2)o1 |  | 3.55 µM (active)
Cc1cccc(NC(=O)NNC(=O)c2cc(-c3ccccc3Cl)nc3ccccc23)c1 |  | inactive
COC(=O)C1C(O)=C(C=NCc2ccccc2)C(=O)CC1(C)C (stereo unspecified) |  | inactive
CCCc1nnc(SCC(=O)N2CCCCC2)n1CCCOC |  | inactive
Cc1cc(C(F)(F)F)n2nc(-c3cnn(C)c3C(F)(F)F)cc2n1 |  | inactive
C[C@H](NC(=O)Cn1cncn1)c1ccccc1 |  | inactive
OC[C@@H](O)[C@@H](O)[C@@H](O)[C@@H](O)c1nc2ccc(Cl)cc2[nH]1 | 19.4% [at 11.4 µM] (inactive) | 
Cc1ccccc1-c1cncnc1NCc1ccccc1 |  | 12.6 µM (active)

SMILES | activity, negative = inhibition | AC50
CN(C)c1ccc(/C=C2/C(=O)Nc3ccccc32)cc1 |  | inactive
COc1ccc(CNCCC(c2ccc(OC(C)C)cc2)C(C)C)cc1OC (stereo unspecified) |  | 0.251 µM (active)
CC(C)[C@@H](OCc1ccccc1)[C@H](C)/C=N\O[C@@H](C)c1cn([C@H](CO)Cc2ccccc2)nn1 | -24.2% [at 11.4 µM] (inactive) and -19.2% [at 11.4 µM] (inactive) | 
Cn1cccc1C(=O)N1CCC2(CCN(Cc3nccs3)CC2)CC1 |  | inactive
Cc1nn(Cc2ccccc2Cl)c(C)c1NC(=O)CCCn1nc(C)c([N+](=O)[O-])c1C |  | inactive
Cc1cnc(CNc2ccnc(-c3ccoc3)n2)cn1 |  | inactive
COc1cc2c(cc1C(F)(F)F)N(C(=O)Nc1cc(F)cc(-c3cccnc3)c1)CC2 |  | inactive
COc1cc(/C=N\NC(=O)C2C(=O)NCC2c2ccccc2)cc(OC)c1O (stereo unspecified) |  | inactive
COC(=O)c1sccc1NC(=O)c1cc(-c2ccc(C)cc2)nc2ccccc12 |  | inactive
COC(=O)c1nc(NC(=O)c2ccccc2)n[nH]1 |  | inactive
Cc1oc(C(C)(C)C)cc1C(=O)Nc1cccc(/C=C/C(=O)O)c1 |  | inactive
CCOC(=O)c1[nH]c2cc3c(cc2c1NC(=O)CN1CCc2ccccc2C1)OCO3 |  | 3.55 µM (active)
COc1ccc([C@H]2Sc3ccccc3N(CCN(C)C)C(=O)[C@H]2OC(C)=O)cc1 |  | inactive
Cc1cc(=Nc2ccc3c(c2)c(N)cc(C)[n+]3C)nc(N)n1C | 2.81% [at 11.4 µM] (inactive) | 
Cc1cc(C(=O)OCC(=O)NCCCN2CCCC2=O)c2ccccc2n1 |  | inactive
COc1ccc(NC(=O)C2(c3ccc(NC(=O)c4ccc(OC(C)=O)cc4)cc3)CCCC2)cc1 |  | inactive
O=C(CCN1C(=O)/C(=C/c2cccc(Br)c2)SC1=S)NNC(=O)c1cccnc1 |  | inactive
CCNc1ncc2nc(-c3cc(F)cc(F)c3)c(=O)n(C[C@H]3CCCO3)c2n1 |  | 0.158 µM (active)
COc1cccc(Cn2c(=O)c(-c3cccs3)nc3cnc(OCc4ccccc4)nc32)c1 |  | inactive
O=C1C2C3C=CC([C@@H]2C(=O)N1C1CCCCC1)[C@H]1C(=O)N(C2CCCCC2)C(=O)C31 (stereo partly specified) |  | inactive
CS(=O)(=O)N1CCC[C@@]2(CCN(C(=O)Nc3cccc(F)c3)C2)C1 |  | inactive
COc1ncc2nc(C)c(=O)n(CCC#N)c2n1 |  | inactive
